From PubChem
CCHFV vOTU inh: CCHFV vOTU protease inhibition; Pep-AMC fluorescence; inhibition, % at 11.5 µM; hit rate 0.55% among 370,000; note: 0% = vehicle wells with enzyme and 100% = no enzyme wells
BH1578 lux ind: quorum light induction in luxS cqsA deficient V. cholerae; hit rate 0.16% among 350,000; V. cholerae BH1578 lux reporter, luminescence, 6 h; activation, % at 18.7 µM; in the data active = activation mostly above about 9.7%, no sharp cut-off
FBA Mtb inh: inhibitors of M. tuberculosis fructose-bisphosphate aldolase. AID 588726. hit rate 2.3% among 360,000. inhibition, % at 1 µM. purified M. tuberculosis FBA, fluorescence read-out; in the data active = inhibition above about 27%;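 note: 0% = vehicle and 100% = reference inhibitor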
Target sequence (P9WQA3 whole entry, looked up): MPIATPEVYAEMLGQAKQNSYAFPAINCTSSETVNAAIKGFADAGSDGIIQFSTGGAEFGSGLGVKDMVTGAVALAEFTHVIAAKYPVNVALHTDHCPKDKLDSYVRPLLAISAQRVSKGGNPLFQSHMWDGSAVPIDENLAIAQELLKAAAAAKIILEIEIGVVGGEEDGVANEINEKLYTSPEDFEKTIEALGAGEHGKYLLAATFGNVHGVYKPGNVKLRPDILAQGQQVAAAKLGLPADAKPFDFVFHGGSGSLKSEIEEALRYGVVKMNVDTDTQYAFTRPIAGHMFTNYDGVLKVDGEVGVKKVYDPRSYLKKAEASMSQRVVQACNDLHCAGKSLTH
GDH-TPI counter-1: inhibits GDH-TPI coupling enzymes, artifact for Mtb FBA screen; AID 588335; hit rate 1.2% among 360,000; GDH-TPI coupled enzyme counterscreen, NADH absorbance; inhibition, % at 4.8 µM;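 note: 0% = DMSO wells and 100% = wells lacking the enzyme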
Mtb FBA inh conf: Mtb FBA inhibition, confirmed | shares compounds with FBA Mtb inh | purified M. tuberculosis FBA, fluorescence read-out | inhibition, % at 1 µM | hit rate 78% among 5,600; in the data active = inhibition above about 27%;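 note: 0% = vehicle wells and 100% = reference inhibitor wells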
GDH-TPI counter-2: counter-screen for M. tuberculosis FBA inhibitors: GDH-TPI coupled enzyme inhibition. shares compounds with FBA Mtb inh. GDH-TPI coupled enzyme counterscreen, fluorescence. inhibition, % at 1 µM. hit rate 81% among 5,600. AID 652141; in the data active = inhibition above about 10%
Numbers without * were called inactive. The list is not random: actives were taken first. Their share in the collection is about 3.9%. Cut-off read from the data, not from the text of the source, unless noted: active = inhibition above about 30%; inactive = the rest.

Screening Cc1cc(S(=O)(=O)NCc2ccc3c(c2)OCO3)ccc1F returned CCHFV vOTU inh -9, BH1578 lux ind 0, FBA Mtb inh 87*, GDH-TPI counter-1 7, Mtb FBA inh conf 74* and GDH-TPI counter-2 96*.
Screening CCc1cc(=O)oc2cc(C)cc(OC(C)C(=O)NCc3cccnc3)c12 (stereo not given) returned CCHFV vOTU inh -37, BH1578 lux ind -1, FBA Mtb inh 105*, GDH-TPI counter-1 -4, Mtb FBA inh conf active and GDH-TPI counter-2 154*.
CCCCN(CC)CCNC(=O)c1cc2c(-c3ccccc3F)nn(C)c2s1 was read as CCHFV vOTU inh -31, BH1578 lux ind inactive, FBA Mtb inh 46*, GDH-TPI counter-1 4, Mtb FBA inh conf 47* and GDH-TPI counter-2 35*.
Screening CN1CCC(N(C)C(=O)c2cc(=O)c3ccccc3o2)CC1 returned CCHFV vOTU inh 5, BH1578 lux ind -1, FBA Mtb inh 9 and GDH-TPI counter-1 -8.
COC(=O)c1ccc(C#Cc2ccccc2)o1 was read as CCHFV vOTU inh -15, BH1578 lux ind inactive, FBA Mtb inh 58*, GDH-TPI counter-1 3, Mtb FBA inh conf 49* and GDH-TPI counter-2 57*.
Cc1ccc2nc(NCC(=O)O)nc(-c3ccccc3)c2c1 was read as CCHFV vOTU inh -25, FBA Mtb inh 30*, GDH-TPI counter-1 -1, Mtb FBA inh conf 54* and GDH-TPI counter-2 46*.
`Cc1ccn(C(C)CC(=O)N2CCc3ccccc32)n1` (stereo not given) gave CCHFV vOTU inh -6, BH1578 lux ind inactive, FBA Mtb inh -1 and GDH-TPI counter-1 -5.
N#Cc1cccc(NC(=O)Cn2cnc(S(=O)(=O)N3CCc4ccccc43)c2)c1 was read as BH1578 lux ind -3, FBA Mtb inh -1 and GDH-TPI counter-1 8.
Screening c1ccc(CNc2c(-c3cccc(SC4CCCCC4)c3)nc3ccccn23)cc1 returned CCHFV vOTU inh -4, BH1578 lux ind inactive, FBA Mtb inh 46*, GDH-TPI counter-1 16, Mtb FBA inh conf 100* and GDH-TPI counter-2 65*.
For O=C(OCCc1cc2ccccc2c(=O)o1)c1cccc(Br)c1 the results were CCHFV vOTU inh 4, BH1578 lux ind inactive, FBA Mtb inh 4 and GDH-TPI counter-1 8.
c1n[nH]c(NC2=NCCC2)n1 was read as CCHFV vOTU inh 9, BH1578 lux ind inactive, FBA Mtb inh 4 and GDH-TPI counter-1 3.
Cc1cc(C)c(NC(=O)c2cn3c4c(c(N5CCN(C)CC5)c(F)cc4c2=O)OCC3C)c(C)c1 (stereo not given) was read as CCHFV vOTU inh -13, BH1578 lux ind 0, FBA Mtb inh 28*, GDH-TPI counter-1 6, Mtb FBA inh conf active and GDH-TPI counter-2 active.
For COCCn1nc2cc(C(=O)NCC34CC5CC(CC(C5)C3)C4)ccc2c1OC the results were CCHFV vOTU inh -31, BH1578 lux ind -5, FBA Mtb inh 43*, GDH-TPI counter-1 9, Mtb FBA inh conf active and GDH-TPI counter-2 active.
Screening COC(=O)c1ccc2nc(-c3ccc(S(C)(=O)=O)cc3)cn2c1 returned CCHFV vOTU inh -30, BH1578 lux ind 0, FBA Mtb inh 36*, GDH-TPI counter-1 -6, Mtb FBA inh conf 141* and GDH-TPI counter-2 142*.
`CCCCOc1ccccc1C1C(C(=O)OC)=CN(CC)C=C1C(=O)OC` gave CCHFV vOTU inh -110, BH1578 lux ind inactive, FBA Mtb inh 63*, GDH-TPI counter-1 20, Mtb FBA inh conf 7 and GDH-TPI counter-2 1.
`Cc1cc(OC(C)C(=O)NCc2cccnc2)c2c(C)c(C)c(=O)oc2c1` (stereo not given) gave CCHFV vOTU inh 10, BH1578 lux ind 0, FBA Mtb inh 14 and GDH-TPI counter-1 -3.
`COc1ccc(-c2c(C#Cc3ccsc3)c3cc(-c4ccc(OC)nc4)ccc3n2C)cc1` gave CCHFV vOTU inh -1, BH1578 lux ind inactive, FBA Mtb inh 1 and GDH-TPI counter-1 -7.
For COc1cc2sc3cc(NCc4ccc(C)o4)ccc3c(=O)c2cc1OC the results were CCHFV vOTU inh -16, BH1578 lux ind -1, FBA Mtb inh 33*, GDH-TPI counter-1 20, Mtb FBA inh conf 131* and GDH-TPI counter-2 126*.
